Experiment [1] is described as follows: qHTS assay to identify small molecule agonists of the vitamin D receptor (VDR) signaling pathway - cell viability counter screen (AID 743224). Note: series mostly up to about 63 µM; nearly all actives have a fitted effect of over 50% in size. In outline: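 Compounds were pin-transferred onto VDR-bla cells plated 4 h earlier; following 16 h incubation at 37C, cell viability was quantified by CellTiter-Glo luminescence after 30 min at room temperature.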
For orientation: Quantitative high-throughput screening tests each substance at several concentrations.

The nature of experiment [2]: qHTS assay to identify small molecule antagonists of the vitamin D receptor (VDR) signaling pathway - cell viability counter screen (AID 743225). Note: nearly all actives have a fitted effect of over 50% in size. In outline: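 Cytotoxicity toward the VDR-bla HEK 293T line was scored by ATP-based CellTiter-Glo luminescence, read in the wells already used for the beta-lactamase readout after 16 h compound treatment under 3 nM 1-alpha,25-dihydroxyvitamin D3 stimulation.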

Experiment [3] in a line: qHTS assay to identify small molecule agonists of the NFkB signaling pathway (AID 1159509; active = well fitted curve in the direction sought with a large enough effect in the signal ratio in the repeat runs, not every such curve was filed as active; the % refers to the signal ratio; note: series mostly up to about 61 µM). In outline: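 Agonist activity was read as beta-lactamase-driven FRET change (460 and 530 nm emission, 405 nm excitation) following 1.5 hr substrate loading at room temperature. Beforehand, ME-180 NFkB-bla reporter cells were treated with compounds for 5 hr at 37 C.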
Experiment [4] in a line: qHTS assay to identify small molecule agonists of the NFkB signaling pathway - cell viability counter screen (AID 1159515; calls by dose curve; note: series mostly up to about 61 µM; nearly all actives have a fitted effect of over 55% in size). In outline: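 Parallel cytotoxicity counter screen in ME-180 cells carrying an NFkB-response-element beta-lactamase reporter, 2,000 cells/well. Compound exposure lasted 5 hr at 37 C, 5% CO2. Cell viability was quantified by CellTiter-Glo luminescence.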

Experiment [5] is described as follows: qHTS assay to identify small molecule agonists of the endoplasmic reticulum stress response signaling pathway (AID 1159516; active = well fitted activation curve with a large enough effect in the signal ratio in the repeat runs, not every such curve was filed as active; the % refers to the signal ratio). In outline: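 Using a HeLa line with an ESRE-driven beta-lactamase gene, agonist activity was measured by FRET substrate fluorescence (460 and 530 nm emission) after cells were treated with compounds for 5 hr at 37 C and 5% CO2.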
Experiment [6] is described as follows: qHTS assay to identify small molecule agonists of the endoplasmic reticulum stress response signaling pathway - cell viability counter screen (AID 1159517; calls by dose curve;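 note: HeLa cells carrying an ER stress response element beta-lactamase reporter; series mostly up to about 61 µM; nearly all actives have a fitted effect of over 50% in size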). In outline: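 Cpd-treated ESRE-bla HeLa (5 hr, 37 C) → LiveBLAzer 2 hr RT → CellTiter-Glo 30 min RT → luminescence.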
Experiment [7] in a line: qHTS assay to identify small molecule antagonists of the retinoid-related orphan receptor gamma (ROR-gamma) signaling pathway - cell viability counter screen (AID 1159520). Note: nearly all actives have a fitted effect of over 50% in size. In outline: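 Tet-on ROR gamma CHO cells (1,000/well) were plated 4 hr, given compounds in DMSO for 2 hr at 37 C, then induced with 1 uM final doxycycline for 16 hr. Viability was read as ATP by CellTiter-Glo luminescence after 30 min.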

In experiment [8] the target is Nuclear receptor ROR-gamma (Homo sapiens) (UniProt P51449). The experiment in a line: qHTS assay to identify small molecule antagonists of the retinoid-related orphan receptor gamma (ROR-gamma) signaling pathway (AID 1159521). In outline:
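Readout: ONE-Glo luciferase luminescence, 30 min at room temperature. System: Tet-on RORγ CHO, RORE-LUC. Sequence: compound 2 h, doxycycline 1 uM final, 16 h at 37 C.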

A short description of experiment [9]: qHTS assay to identify small molecule agonists of the AP-1 signaling pathway (AID 1159526; calls by dose curve).
Experiment [10] has as its target Retinoic acid receptor RXR-alpha (Homo sapiens) (UniProt P19793). As to the kind of experiment: qHTS assay to identify small molecule agonists of the RXR signaling pathway (AID 1159527; calls by dose curve; note: nearly all actives have a fitted effect of over 35% in size; note: potency is the fitted concentration of half-maximal effect). In outline:
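Reporter activation is measured as beta-lactamase activity via FRET substrate cleavage (emission 460/530 nm) in HEK 293T cells expressing an RXR-alpha-driven bla construct, following 16 hr compound exposure at 37 C.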

Experiment [11] can be described thus: qHTS assay to identify small molecule agonists of the RXR signaling pathway - cell viability counter screen (AID 1159529). In outline: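 Tox21 10K compounds were tested for cytotoxicity against GeneBLAzer RXR-alpha HEK 293T cells grown in 2% charcoal-stripped FBS. Exposure lasted 16 hr at 37 C, 5% CO2; viability read by CellTiter-Glo luminescence.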
Experiment [12] in a line: qHTS assay to identify small molecule antagonists of the retinoid acid receptor (RAR) signaling pathway - cell viability counter screen (AID 1159551). Note: nearly all actives have a fitted effect of over 35% in size. In outline: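 ATP-based viability, C3RL4 cells, 6 h at 37 C with 1 uM final retinol co-added after compound; luminescence read 30 min post CellTiter-Glo, RT.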
The nature of experiment [13]: qHTS assay to identify small molecule agonists of the retinoic acid receptor (RAR) signaling pathway (AID 1159553). Note: potency is the fitted concentration of half-maximal effect. In outline: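 Quantitative high-throughput format: the Tox21 10K library was tested on C3RL4 RARE-luciferase cells for 6 hr at 37 C and 5% CO2, with luminescence measured after a 30 min room-temperature reagent step.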
Experiment [14] in a line: qHTS assay to identify small molecule antagonists of the estrogen related receptor (ERR) signaling pathway from Tox21 library - cell viability counter screen (AID 1224834). Note: nearly all actives have a fitted effect of over 30% in size. In outline:
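Compounds in DMSO were pinned onto ERR cells that had been incubated for 6 h, and the plates were held at 37 C for 17.5 h. CellTiter-Fluor reagent was then added and fluorescence was measured after 30 min.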

Experiment [15] can be described thus: qHTS assay to identify small molecule antagonists of the retinoic acid receptor (RAR) signaling pathway (AID 1159552; note: nearly all actives have a fitted effect of over 50% in size). In outline: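 Overnight-plated C3RL4 reporter cells get compound, then retinol to 1 uM final; plates sit 6 hr at 37 C, 5% CO2. A luciferase reagent is added and light output recorded after 30 min at room temperature.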
A short description of experiment [16]: qHTS assay to identify small molecule agonists of the AP-1 signaling pathway - cell viability counter screen (AID 1159525; calls by dose curve; note: nearly all actives have a fitted effect of over 55% in size). In outline: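 Each titration point was normalised to DMSO and tetra n-octyl ammonium bromide controls. The read was Cell Titer Glo luminescence after 30 min at RT, following 5 h compound exposure of ME-180 AP-1-bla cells at 37 °C.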
Experiment [17] can be described thus: qHTS assay to identify small molecule antagonists of the estrogen related receptor (ERR) signaling pathway - cell viability counter screen (AID 1224818).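 Note: series mostly up to about 46 µM; viability measured after 17.5 h of compound exposure.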 In outline: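 Quantitative high-throughput viability counter screen in ERR cells. Compounds (DMSO) incubated 17.5 h at 37 C; read-out was CellTiter-Fluor fluorescence.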
Experiment [18] can be described thus: qHTS assay to identify small molecule agonists of the estrogen related receptor (ERR) signaling pathway (AID 1224820). In outline:
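After 6 h plating (2,000 cells/well) and 18 h compound treatment at 37 C, ERR cells were lysed with One-Glo and luminescence read after 30 min at room temperature.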

Experiment [19] relates to estrogen-related receptor alpha (ERRalpha) with PGC-1alpha coactivator, human. The experiment in a line: qHTS assay to identify small molecule antagonists of the estrogen related receptor signaling pathway with the pleiotropic PPARgamma coactivator (PGC) (AID 1224821; calls by dose curve). In outline: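 Luminescence from One-Glo luciferase reagent (30 min, room temperature) measured after 18 h compound treatment at 37 °C. Cells carry the PGC/ERR reporter and were seeded 6 h prior to dosing.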

Experiment [20] is described as follows: qHTS assay to identify small molecule agonists of the estrogen related receptor signaling pathway with the pleiotropic PPARgamma coactivator (PGC) (AID 1224823). In outline:
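Luminescence from One-Glo reagent (30 min, room temperature) was read after 18 h compound treatment at 37 C of PGC/ERR cells plated 6 h beforehand; compounds delivered in DMSO by pin tool.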

Results filed as inconclusive are left out. A number with no mark means an inactive call. Calls of active or inactive are those of the source. Unless noted, calls come from the whole dose curve; as a rule, active = well fitted curve in the direction sought with a large enough effect in the repeat runs; inconclusive = weak or mixed curves; inactive = no such curve, though single readings can be large; an effect the other way counts as inactive or inconclusive.

Retinoic acid receptor RXR-alpha (Homo sapiens), sequence (P19793 whole entry, looked up): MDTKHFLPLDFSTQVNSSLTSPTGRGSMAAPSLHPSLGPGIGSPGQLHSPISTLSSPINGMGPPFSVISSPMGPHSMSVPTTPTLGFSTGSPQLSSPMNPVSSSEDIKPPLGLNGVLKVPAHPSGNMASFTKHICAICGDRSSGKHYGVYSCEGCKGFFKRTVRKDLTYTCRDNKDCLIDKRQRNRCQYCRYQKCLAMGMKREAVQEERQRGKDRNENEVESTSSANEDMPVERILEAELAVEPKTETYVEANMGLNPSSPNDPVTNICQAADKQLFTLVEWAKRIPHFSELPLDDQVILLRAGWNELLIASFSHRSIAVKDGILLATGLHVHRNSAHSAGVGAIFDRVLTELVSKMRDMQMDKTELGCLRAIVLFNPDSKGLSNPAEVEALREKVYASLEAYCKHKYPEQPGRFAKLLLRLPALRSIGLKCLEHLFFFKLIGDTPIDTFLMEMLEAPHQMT

As to `O=C1c2ccccc2C(=O)C1c1ccccc1`, the Potency entry in experiment [1], in [6], in [10], in [13] and in [14] was “inactive” throughout. The result in experiment [2], in experiment [3], in experiment [4], in [5], in [7] and in experiment [8] was inactive. In addition, the result in experiment [9], in experiment [11] and in experiment [12] was inactive.

Consider `O=C(O)c1cc(Cl)cc([N+](=O)[O-])c1Cl`, for which the Potency entry in [1], in experiment [6], in experiment [10] and in [14] was “inactive” each time. In addition, the result in experiment [3], in experiment [4], in [5], in [7], in experiment [8] and in [9] was inactive. The molecule was called inactive in experiment [11], in [12] and in [15].

With `NNc1nnc(NN)c2ccccc12`, the Potency result in experiment [1], in [6], in experiment [10] and in [14] was “inactive” each time. Besides, the molecule was classed as inactive in experiment [3], in experiment [4], in experiment [5], in experiment [7], in experiment [8] and in experiment [9]. Moreover, the molecule was classed as inactive in [11] and in experiment [12].

With `O=C(NCCc1c[nH]c2ccccc12)c1cccnc1`, the Potency entry in [1], in experiment [6], in experiment [10] and in experiment [14] was “inactive” throughout. In addition, the outcome in experiment [2], in experiment [3], in experiment [4], in experiment [5], in experiment [7] and in experiment [8] was inactive. Also, the molecule was called inactive in experiment [9], in [11], in experiment [12] and in experiment [15]. Also, the Potency in experiment [13] is 21.1 µM (active).

Take `CCCCCCOC(=O)CC`: the Potency entry in experiment [1], in [6] and in experiment [14] was “inactive” each time. The molecule was called inactive in experiment [2], in experiment [3], in experiment [4], in experiment [5], in experiment [7] and in [8]. Further, the call in experiment [16], in [9], in [11] and in experiment [12] was inactive.

For the molecule `CC(C)(C)c1cc(CCC(=O)NN)cc(C(C)(C)C)c1O`, the Potency entry in [1], in experiment [6], in [10] and in experiment [14] was “inactive” in each case. Also, the molecule was called inactive in [3], in [4], in [5], in [7], in experiment [8] and in experiment [9]. Further, the molecule was called inactive in experiment [11], in experiment [12] and in experiment [15].

Take `CCOC(=O)CC(=O)c1ccccc1`: the Potency result in experiment [1], in experiment [6] and in experiment [14] was “inactive” throughout. For the same molecule, the call in experiment [2], in experiment [3], in experiment [4], in experiment [5], in experiment [7] and in experiment [8] was inactive. The outcome in experiment [16], in [9], in experiment [11] and in experiment [12] was inactive.

With `Cc1[nH]cnc1-c1ccc(Cl)cc1`, the Potency entry in experiment [1], in experiment [6] and in [14] was “inactive” in each case. The molecule was called inactive in experiment [2], in experiment [3], in experiment [4], in experiment [5], in experiment [7] and in experiment [8]. Moreover, the molecule was classed as inactive in experiment [16], in experiment [9], in experiment [11] and in experiment [12].

For the molecule `COc1ccc(C2CNC(=O)C2)cc1OC1CCCC1` (stereo unspecified), the Potency result in experiment [1], in experiment [6], in experiment [10] and in experiment [14] was “inactive” throughout. Further, the call in experiment [2], in experiment [3], in experiment [4], in [5], in [7] and in [8] was inactive. The result in [9], in [11], in [12], in [17], in [18] and in experiment [19] was inactive. In experiment [20], the result was inactive.

`O=Cc1ccc(Cl)c(Cl)c1`: the Potency entry in experiment [1], in experiment [6], in experiment [10], in experiment [13] and in experiment [14] was “inactive” throughout. Besides, the outcome in experiment [3], in experiment [4], in experiment [5], in [7], in experiment [8] and in experiment [9] was inactive. The result in [11] and in experiment [12] was inactive.

For `Cc1cccc(C)c1NC(=O)c1ccccc1C(=O)O`, the Potency result in [1], in experiment [6] and in [10] was “inactive” each time. In addition, the call in experiment [2], in experiment [3], in [4], in experiment [5], in experiment [7] and in experiment [8] was inactive. In addition, the call in experiment [9], in experiment [11] and in experiment [12] was inactive.

`CNS(=O)(=O)CCc1ccc2[nH]cc(C3CCN(C)CC3)c2c1`: the Potency result in [1], in [6], in [10] and in [14] was “inactive” in each case. The molecule was classed as inactive in [2], in experiment [3], in experiment [4], in experiment [5], in experiment [7] and in experiment [8]. Further, the outcome in [9], in experiment [11], in experiment [12] and in [17] was inactive.

Regarding `CC(COC(C)(C)C)OCCCO` (stereo unspecified), the Potency entry in experiment [1], in [6] and in [13] was “inactive” each time. In addition, the result in [2], in experiment [3], in experiment [4], in [5], in experiment [7] and in [8] was inactive. In addition, the outcome in experiment [9], in experiment [11] and in experiment [12] was inactive. Further, in experiment [10], the Potency is 11 µM (active).

For the molecule `CC(CN)CC(C)(C)CCN` (stereo unspecified), the Potency entry in [1], in experiment [6], in [10] and in experiment [13] was “inactive” throughout. The molecule was classed as inactive in [2], in [3], in [4], in [5], in experiment [7] and in experiment [8]. Besides, the molecule was called inactive in [9], in [11] and in experiment [12].

Turning to `CCOCCOC(=O)/C=C/c1ccc(OC)cc1`, the Potency result in [1], in experiment [6], in experiment [10] and in experiment [14] was “inactive” throughout. The molecule was classed as inactive in [2], in experiment [3], in experiment [4], in [5], in experiment [7] and in [8]. The result in experiment [9], in experiment [11], in experiment [12] and in experiment [15] was inactive. For the same molecule, in experiment [13], the Potency was 33.5 µM (active).

With `NS(=O)(=O)c1cc2c(cc1Cl)CN(C1CCCCC1)C2=O`, the Potency entry in experiment [1], in [6], in [10] and in [14] was “inactive” throughout. Besides, the molecule was classed as inactive in experiment [2], in experiment [3], in experiment [4], in [5], in [7] and in experiment [8]. Moreover, the molecule was called inactive in experiment [9], in experiment [11] and in experiment [12].

The values are drawn from PubChem BioAssay (Tox21).
